# Screening data deposited in PubChem BioAssay by National Center for Advancing Translational Sciences (NCATS).
# Glioma ERSR ind: inducers of ER stress response in human glioma cells; AID 602332; actives 0.02% (n = 420,000); U87-MG GRP78 promoter luciferase reporter, 16 h; Potency, µM, for inactives: at the top dose activation, hits mostly activators; further: series mostly up to about 76 µM; % of control where 0% means no effect; nearly all actives have a fitted effect of over 35% in size
#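 Stably transfected U87-MG human glioma cells carrying a GRP78-based luminescent sensor were seeded at 1000 cells/well, pin-dosed with compounds and incubated 16 h. Luciferase reagent was then added, and end-point luminescence was read after 10 min at room temperature.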
# TrxR1 substrate: substrates of rat thioredoxin reductase 1; O89049; purified TrxR1 substrate turnover, NADPH consumption readout; Potency, µM (titrated, usually from 114 µM), for the others: at the top dose activity change, negative = substrate turnover; actives 0.01% (n = 390,000); further: on the % scale 0 is the no-effect control and ±100 the full control effect; nearly all actives have a fitted effect of over 50% in size
#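 Rat TrxR1, dispensed at 90 nM, was prereduced with 400 uM NADPH (final) for 5 min at ~22 deg C, then incubated with compound 15 min before 400 uM selenite. A first-read NADPH fluorescence drop versus no-compound background flagged substrates.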
# Apoferritin bind: binds horse apoferritin like a general anesthetic | actives 0.074% (n = 350,000) | apoferritin/1-aminoanthracene competitive binding, fluorescence | P02791 | AID 485281 | Potency, µM (top dose mostly 77.5 µM), for inactives: top-dose activity change, negative = displacement, usual class: inhibitors; further: on the % scale 0 is the no-effect control and ±100 the full control effect; nearly all actives have a fitted effect of over 20% in size
# Target sequence (P02791 2-175 limits assumed): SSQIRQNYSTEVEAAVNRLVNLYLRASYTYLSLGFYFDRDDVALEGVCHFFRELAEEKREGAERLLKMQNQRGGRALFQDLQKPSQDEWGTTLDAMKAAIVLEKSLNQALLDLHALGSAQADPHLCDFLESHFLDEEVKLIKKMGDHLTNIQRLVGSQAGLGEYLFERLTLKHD
#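 Read-out: endpoint 1-AMA fluorescence, excitation 380 nm and emission 535 nm, after compounds sit 10 min at room temperature with 10 uM horse-spleen apoferritin in 50% saturated 1-AMA/PBS. Values come from four-parameter Hill fits.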
# IDH1 R132H inh: blocks human mutant IDH1 R132H enzyme | IDH1-R132H enzyme, NADPH consumption, diaphorase/resazurin fluorescence | Potency, µM (series often up to 76.6 µM), without a hit: at the top dose activity change, negative = inhibition, actives largely listed as inhibitors | actives 0.093% (n = 390,000); further: on the % scale 0 is the no-effect control and ±100 the full control effect; nearly all actives have a fitted effect of over 65% in size
# Target sequence (O75874 whole entry R132H, stated change not applied): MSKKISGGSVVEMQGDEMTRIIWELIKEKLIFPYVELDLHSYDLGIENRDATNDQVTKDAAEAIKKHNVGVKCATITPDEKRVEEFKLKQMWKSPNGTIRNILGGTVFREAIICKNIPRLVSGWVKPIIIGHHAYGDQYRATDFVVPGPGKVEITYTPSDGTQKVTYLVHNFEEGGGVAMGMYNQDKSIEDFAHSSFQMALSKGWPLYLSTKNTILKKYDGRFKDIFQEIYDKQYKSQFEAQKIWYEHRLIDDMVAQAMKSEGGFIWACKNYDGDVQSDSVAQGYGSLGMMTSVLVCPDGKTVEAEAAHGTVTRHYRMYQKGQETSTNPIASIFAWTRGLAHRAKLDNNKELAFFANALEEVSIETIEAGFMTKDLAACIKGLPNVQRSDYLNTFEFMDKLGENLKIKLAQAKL
#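 IDH1-R132H (0.5 ug/mL dispensed) in pH 7.5 Tris buffer was preincubated 30 min with compound, then given a substrate mix of 0.016 mM NADPH and 2 mM alpha-KG for 80 min at room temperature; remaining NADPH was read by diaphorase/resazurin fluorescence.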
# rTrxR1 inhibitor: rat TrxR1 inhibition | O89049 | Potency, µM (series often up to 114 µM), inactives show at the top dose activity change, negative = inhibition, most hits filed as inhibitors | actives 1% (n = 390,000) | recombinant rTrxR1, NADPH fluorescence consumption, selenite substrate; further: on the % scale 0 is the no-effect control and ±100 the full control effect; nearly all actives have a fitted effect of over 65% in size
#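 Rat TrxR1 (90 nM in the dispensed reagent) was pre-reduced with 400 uM NADPH for 5 min at room temperature, then incubated with compound for 15 min. After 400 uM selenite was added, NADPH fluorescence (Ex 340/Em 450 nm) was followed for 8 min.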
# ALOX12 inh: inhibitors of human 12S-lipoxygenase ALOX12; purified 12hLO, xylenol orange hydroperoxide absorbance; Potency, µM (doses to about 108 µM), for the others: top-dose activity change, negative = inhibition, hits mostly inhibitors; actives 1.1% (n = 580,000); AID 1671190; further: on the % scale 0 is the no-effect control and ±100 the full control effect
#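 Purified human 12hLO (150 nM final) in 25 mM Hepes, 0.01% Triton X-100, pH 7.0 was preincubated 15 min at room temperature with compound. Then 40 uM arachidonic acid was added, 30 min. Hydroperoxide was read by Fe-XO absorbance ratio 573/405 nm.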
# * marks the source's active call; other numbers are inactive results; ? = inconclusive; · = no result shown; ! = repeats disagree; [ ] = dose if it differs, or a comment. Only some compounds are listed: those with a hit (about 1.7% of all), similar ones and a draw of the others. The call rests on the fitted dose curve; in most records, active means well fitted curve in the direction sought with a large enough effect; inconclusive means small, poorly fitted or top-dose-only effect, or another doubt; inactive means no such curve, though single readings can be large; an effect the other way counts as inactive or inconclusive. Potency means the concentration at half of the fitted maximal effect.
SMILES,Glioma ERSR ind,TrxR1 substrate,Apoferritin bind,IDH1 R132H inh,rTrxR1 inhibitor,ALOX12 inh
CCc1ccc(Nc2n[n+](-c3ccccc3)c(-c3ccc(N(CC)CC)cc3)s2)cc1,-2%,-11%,?,-16%,-23%,40µM*
C#CCOCCOCCOCCNc1nc(N2CCN(C(=O)Cn3cc(CCCN=C(N)N)nn3)CC2)nc(N2CCN(C(=O)[C@H]([C@@H](C)O)n3cc(CCCCN)nn3)CC2)n1,-2%,-1%,·,4%,71µM*,6%
COc1ccc2nc(NC(=O)c3nc(S(=O)(=O)Cc4ccccc4)ncc3Cl)sc2c1,-10%,-4%,-23%,0%,-7%,1%
O=C(Nc1ccc(F)cc1)C1C(c2ccccc2)C1(Cl)Cl (centres undefined),0%,-13%,0%,7%,-4%,7.1µM*
COC(=O)c1cccc(-n2sc3ccccc3c2=O)c1,-9%,-3%[57.1 µM],·,-23%,97%[57.1 µM],1.3µM*
O=C(Nc1ccc(N2CCOCC2)cc1)c1ccc2nc(-c3ccco3)c(-c3ccco3)nc2c1,-6%,1%[57.1 µM],-4%,0%,-20%,-27%
COc1ccc(-c2cn3c(n2)CO[C@@H](CNS(C)(=O)=O)C3)cc1,·,·,·,·,·,29%[176 µM]
Cc1ncsc1CN1CCOc2ccc(C(=O)NCc3ccccc3F)cc2C1,·,·,·,·,·,-1%
N#C/C(=C/c1ccc(O)c(O)c1)C(=O)NCc1ccc(Cl)cc1,12%,0%,-17%,6%,11%,25µM*
O=C(Cn1ccc2cc(Cl)ccc21)N1CCCCCC1,·,·,·,·,·,-34%
CCOC(=O)C(=Cc1ccc(-n2cncn2)cc1)C(=O)OCC,-15%,5%,-4%,2%,22µM*,-1%
C/C(=N\NC(=S)NCCc1ccccc1)c1ccc(C#N)cc1,-2%,0%,-17%,0%,14%[57.1 µM],0%
COc1ccc(C2C(C(C)=O)=C(O)C(=O)N2c2nccs2)cc1OC (centres undefined),-4%,-16%,-8%,2%,?,-34%
COc1ccc(NC(=O)C(=O)c2cc(C)n(-c3ccc(C)cc3)c2C)cc1Cl,0%,-4%,-15%,-22%,9%,-2%
Cc1ccc2c(=O)cc(C(=O)NCC(c3ccco3)N3CCCC3)oc2c1C (centres undefined),·,·,·,·,·,124%
COCc1cc(S(=O)c2ccc(Cl)cc2)nc(C)n1 (centres undefined),-15%,0%,-12%,4%,14µM*,?
CNC(=O)C(C)(C)N1CCC[C@H]1C(=O)NCc1ccc(OC)cc1,·,·,·,·,·,-2%[176 µM]
CC(C)CCn1nnnc1C(c1ccccc1)N1CCN(C)CC1 (centres undefined),-6%,-7%,-17%,-1%,-11%,6%
CN1CCN(C(c2cccnc2)c2ccc3cccnc3c2O)CC1 (centres undefined),-1%,8%,?,-4%,5µM*,·
COc1ccc(CNC(=O)COC(=O)c2cc(-c3ccco3)nc3ccccc23)cc1,·,·,-11%,·,·,·
COc1cc(/C=C(/C#N)C(=O)Nc2cccc3ncccc23)cc(OC)c1OC,·,·,·,·,·,16µM*
COc1cccc(C(C2=C(O)CC(C)(C)CC2=O)C2C(=O)CC(C)(C)CC2=O)c1 (centres undefined),-3%,-7%,-9%,2%,45µM*,-18%
O=C1C(Cl)=C(Nc2ccccc2)C(=O)c2ccccc21,-11%,-10%,-10%,-4%,0.63µM*,-1%
Oc1ccc(F)c2cccnc12,-12%,-11%[57.1 µM],-7%,16%,26%[57.1 µM],-29%
CC(=O)CCS(=O)(=O)c1ccc(NC(C)=O)cc1,-5%,12%,0%,1%,40µM*,24%
SMILES,Glioma ERSR ind,TrxR1 substrate,Apoferritin bind,IDH1 R132H inh,rTrxR1 inhibitor,ALOX12 inh
CC(=O)N1C(=O)/C(=C2\SC(=S)N(NS(=O)(=O)c3ccc(C)cc3)C2=O)c2ccccc21,-5%,5%,-8%,-2%,?,45µM*
Cc1ccc2oc(-c3ccc(C)c(NC(=O)/C=C/c4ccc(Cl)cc4)c3)nc2c1,0%,12%[11.4 µM],4%,0%,21%,-5%
COc1ccc(CC(=O)OCc2ccccc2C#N)c(OC)c1,·,·,·,·,·,49%
Cc1cc(C)cc(NC(=S)NCCSc2ccc(Cl)cc2)c1,-4%,0%[57.1 µM],3%,-7%,4%[57.1 µM],?
CN1C[C@@H](F)[C@@H](OCc2nc3ccc(F)cc3[nH]2)C1,·,·,·,·,·,37%[176 µM]
COCCNc1ncc(-c2ccsc2)c2c1OCC2,·,·,·,·,·,37%[176 µM]
Cc1ccc(S(=O)(=O)N2CCCC2C(=O)OCc2ccccc2)cc1 (centres undefined),-2%,-5%,-15%,2%,12%,-22%
Cc1ccc(/C=C/C(=O)OCC(=O)NCc2cccs2)o1,-1%,-11%,·,2%,56µM*,?
O=C(CC1CCCC1)N[C@H](C(=O)N1CCC[C@H]1C(=O)NC1CCCC1)c1ccccc1,·,·,·,·,·,-6%
CCOC(=O)c1c(C)[nH]c(C)c1C(=O)COC(=O)/C=C/c1ccco1,-2%,-5%,·,23%,20µM*,197%
COCc1nc(C2CCCN(C(=O)c3cccc(F)c3)C2)no1 (centres undefined),·,·,·,·,·,50%
CC(=O)Oc1c(Br)cc(N(C(C)=O)S(=O)(=O)c2ccccc2)c2ccccc12,-14%,?,-21%,5%,-29%,13µM*
O=C(CCl)NC(=O)NC12CC3CC(CC(C3)C1)C2,-12%,8%,?,-5%,14µM*,9%
O=C1c2ccccc2C(=O)c2c(O)c(O)cc(O)c21,-4%,-1%,5%,-5%,-6%,32µM*!
O=C1ON=C(c2ccccc2)/C1=C/c1ccc(O)cc1,5%,-1%,-7%,11%,14µM*,45µM*
O=C(COc1ccc([N+](=O)[O-])cc1)NNC(=S)NC(=O)c1ccc(Br)cc1,8%,-1%[57.1 µM],-20%,18%,?,40µM*
CC(C)(C)CCN1CCC(F)(c2nc(-c3ccccc3)no2)CC1,·,·,·,·,·,27%
Oc1ccc2ccccc2c1CNc1ccc(Br)cc1,-10%,1%,-11%,13%,28µM*,3.5µM*
Cc1ccc(/C(O)=C2\C(=O)C(=O)N(c3nc4ccccc4s3)C2c2ccc(O)cc2)cc1 (centres undefined),·,·,·,·,·,18µM*
Cc1ccc(-c2nc3ccccc3n2C)o1,-2%,40%,?,7%,22µM*,-7%
Cc1nn(-c2ccc(F)cc2)c(C)c1[C@@H]1C=C[C@@H](NC(=O)CC(C)(C)CC(=O)O)C1,·,·,·,·,·,20µM*
O=C1NC2(CCN(C(=O)OCc3ccccc3)C2)N=C1c1ccccn1 (centres undefined),·,·,·,·,·,72%
O=c1cc(CO)oc(CN2CCN(c3cccc(C(F)(F)F)c3)CC2)c1O,-4%,-7%,-14%,3%,-11%,1.4µM*
CCN1CCN(C2=C(NS(=O)(=O)c3ccc(C)cc3)C(=O)c3ccccc3C2=O)CC1,1%,-2%,-19%,7%,79µM*,-18%
CCC(=O)N1CCN(c2nc(-c3ccco3)c3c(c2C#N)CC(C)(C)SC3)CC1,·,·,·,·,·,20µM*
